In the antibiotic and cytotoxicity screens of Wong et al. (2023):
In all, about 39,000 compounds went through this assay and about 500 (1.3%) were called active. This excerpt belongs to a sample that is enriched for actives.

System: S. aureus RN4220
Test: growth inhibition call (relative growth <= 0.2)
Conditions: 50 µM

Growth inhibition call, active:
CCn1cc(C(=O)O)c(=O)c2cc(F)c(N3CCNC(C)C3)c(F)c21.Cl (stereo not given)
CCC[C@@H]1C[C@@H](C(=O)N[C@H]([C@H]2O[C@H](SC)[C@H](O)[C@@H](O)[C@H]2O)[C@H](C)O)N(C)C1
CCn1cc(C(=O)O)c(=O)c2cc(F)c(N3CCN(C)CC3)cc21.CS(=O)(=O)O
CCOc1nc2cccc(C(=O)O[C@@H](C)OC(=O)OC3CCCCC3)c2n1Cc1ccc(-c2ccccc2-c2nn[nH]n2)cc1
COc1ccc(C(C)C(=O)c2ccc(O)cc2O)cc1 (stereo not given)
COc1ncc(-c2ccc3c(Nc4cc(Oc5cc(F)cc(F)c5)cc(C(=O)O)c4)c(S(=O)(=O)NC4CC4)cnc3c2)c(OC)n1
CN1C(=O)[C@@]2(c3cc(Cl)ccc31)[C@H](C(=O)O)[C@H]1C(=O)O[C@H](c3ccccc3)[C@H](c3ccccc3)N1[C@@H]2c1ccc(F)cc1
Cc1nnc(SCC2=C(C(=O)[O-])N3C(=O)C(NC(=O)Cn4cnnn4)C3SC2)s1.[Na+] (stereo not given)
N[C@@H](C(=O)N[C@@H]1C(=O)N2C(C(=O)O)=C(Cl)CS[C@H]12)c1ccccc1
O=C(C[C@@H]1CC[C@@H]2[C@H](COC[C@H](O)CN2C(=O)Nc2cccc(Cl)c2)O1)NCCCN1CCOCC1
O=C1O[C@H](c2ccccc2)[C@H](c2ccccc2)N2[C@H]1[C@@H](C(=O)O)[C@]1(C(=O)Nc3ccc(Cl)cc31)[C@H]2c1ccc(F)cc1
O=C(C[C@H]1CC[C@H]2[C@@H](COC[C@H](O)CN2C(=O)Nc2ccc(C(F)(F)F)cc2)O1)NCCc1ccncc1
C[C@@H]1CN([C@@H](C)CO)C(=O)c2cc(NS(=O)(=O)c3cn(C)cn3)ccc2O[C@@H](C)CCCCO[C@@H]1CN(C)C(=O)Nc1ccc(C(F)(F)F)cc1
CCCSc1nc(N[C@@H]2C[C@H]2c2ccc(F)c(F)c2)c2nnn([C@@H]3C[C@H](OCCO)[C@@H](O)[C@H]3O)c2n1

Growth inhibition call, inactive:
Cc1ccc(S(=O)(=O)N(C)C[C@@H]2Oc3ccc(NC(=O)NC(C)C)cc3CC(=O)N([C@H](C)CO)C[C@@H]2C)cc1
Cc1noc(C)c1NC(=O)Nc1ccc2c(c1)C(=O)N([C@H](C)CO)C[C@@H](C)[C@H](CN(C)S(=O)(=O)c1ccccc1)OCCCC[C@H](C)O2
CN[C@H]1CN(c2ccc3c(=O)c(C(=O)O)cn(-c4nccs4)c3n2)C[C@@H]1OC
COc1cccc(-c2cn(CC[C@H]3CC[C@H](NC(=O)CN(C)C)[C@@H](CO)O3)nn2)c1
CN(C)CCN(Cc1ccccc1)c1ccccn1.O=C(O)CC(O)(CC(=O)O)C(=O)O
CN[C@@H]1[C@@H](O[C@@]2(C)O[C@H](CO)[C@@H](N)[C@H](O)[C@H]2O)O[C@H]2C[C@@H](N)[C@@H](O[C@H]3[C@H](O)[C@@H](O)[C@H](N)C[C@@H]3N)O[C@@H]2[C@@H]1O
Cc1cc(C(C)(C)C)c(O)c(C(C)(C)C)c1
O=C1CCOC1
COCC#Cc1cnc2c(c1)C(=O)N([C@H](C)CO)C[C@@H](C)[C@H](CN(C)C(=O)Nc1ccc(OC)cc1)O2
Cc1noc(C)c1S(=O)(=O)Nc1ccc2c(c1)C(=O)N([C@H](C)CO)C[C@H](C)[C@H](CN(C)Cc1ccccc1)OCCCC[C@@H](C)O2
O=C(C[C@H]1C[C@@H]2c3cc(NC(=O)NC4CCCC4)ccc3O[C@@H]2[C@H](CO)O1)NCCN1CCCCC1
CO[C@@H]1CN(C)C(=O)c2ccc(NC(=O)CN(C)C)cc2OC[C@@H](C)N(C(=O)C2CCOCC2)C[C@H]1C
NNC(=O)c1cc(=S)nc[nH]1
C[C@@H]1CN([C@H](C)CO)S(=O)(=O)c2ccc(C#Cc3ccc(F)cc3)cc2O[C@@H]1CN(C)C(=O)CN(C)C
C[C@@H]1CCCCO[C@@H](CN(C)C(=O)Nc2ccc(C(F)(F)F)cc2)[C@H](C)CN([C@H](C)CO)C(=O)c2cc(N(C)C)ccc2O1
O=C(N[C@@H](c1ccccc1)c1ccc2ccccc2n1)C1CCN(CCOc2ccc(Cl)cc2Cl)CC1
CN1CCN(C(=O)C[C@H]2CC[C@H]3[C@@H](COc4ccc(NC(=O)c5cscn5)cc4C(=O)N3C)O2)CC1
CNC[C@@H]1OCCCC[C@@H](C)Oc2ccc(NC(=O)Nc3ccc(C(F)(F)F)cc3)cc2C(=O)N([C@@H](C)CO)C[C@H]1C
CC(=O)N1[C@@H]2c3ccc(-c4ccccc4)c(=O)n3C[C@H]1[C@H](CO)[C@H]2C(=O)N1CCN(C)CC1
CCOC(=O)[C@H]1CN(C(C)(C)C)C(=O)C1=O
COc1ccc(CN2C[C@H](C)[C@@H](OC)CN(C)C(=O)c3ccc(NC(=O)c4nc5ccccc5s4)cc3OC[C@H]2C)cc1
C[C@H](CO)N1C[C@H](C)[C@@H](CN(C)C(=O)NC2CCCCC2)Oc2ccc(NC(=O)Nc3cccc4ccccc34)cc2C1=O
C[C@@H]1CCCCO[C@@H](CN(C)C(=O)C2CCCCC2)[C@H](C)CN([C@@H](C)CO)C(=O)c2cc(NC(=O)Nc3cccc4ccccc34)ccc2O1
Cc1noc(C)c1NC(=O)N(C)C[C@H]1Oc2ccc(NC(=O)NC(C)C)cc2CC(=O)N([C@H](C)CO)C[C@@H]1C
C[C@@H]1CN([C@@H](C)CO)C(=O)c2cc(NC(=O)Nc3ccc(C(F)(F)F)cc3)ccc2O[C@@H](C)CCCCO[C@H]1CN(C)C(=O)C1CCCCC1
C[C@H]1CN([C@@H](C)CO)C(=O)c2cc(NC(=O)Cn3cnnn3)ccc2O[C@H]1CN(C)Cc1ccc(C(=O)Nc2ccccc2N)cc1
COc1ccc(CN(C)C[C@H]2OCCCC[C@@H](C)Oc3ccc(NC(=O)Nc4ccccc4)cc3C(=O)N([C@@H](C)CO)C[C@@H]2C)cc1
Cc1noc(C)c1S(=O)(=O)Nc1ccc2c(c1)CC(=O)N([C@H](C)CO)C[C@@H](C)[C@@H](CN(C)Cc1ccncc1)O2
COc1ccc(NC(=O)N(C)C[C@H]2Oc3ccc(NS(=O)(=O)c4c(C)noc4C)cc3CC(=O)N([C@@H](C)CO)C[C@@H]2C)cc1
O=C(C[C@H]1CC[C@H]2[C@@H](COC[C@H](O)CN2C(=O)Nc2ccc(Cl)c(Cl)c2)O1)NCc1ccncc1
C[C@H]1CN([C@@H](C)CO)C(=O)Cc2cc(NC(=O)Nc3cccc4ccccc34)ccc2O[C@@H]1CN(C)C(=O)Nc1ccc(F)cc1
CC(C)NC(=O)N(C)C[C@@H]1Oc2ccc(NC(=O)C3CCCCC3)cc2CC(=O)N([C@H](C)CO)C[C@H]1C
C[C@@H]1CN([C@@H](C)CO)C(=O)c2cc(-c3cccc(C(=O)N(C)C)c3)cnc2O[C@H]1CN(C)S(=O)(=O)c1ccc(F)cc1
CN(C)c1cc[n+](C(=O)N2CCOCC2)cc1
Cc1noc(C)c1NC(=O)Nc1ccc2c(c1)C(=O)N([C@@H](C)CO)C[C@@H](C)[C@H](CN(C)C(=O)Nc1ccc(F)cc1)OCCCC[C@@H](C)O2
COc1cc(-c2cc(=O)c3c(=O)cc(-c4ccc(O)c(OC)c4)n(CCc4ccccc4)c3s2)ccc1O
O=C(C[C@@H]1CC[C@H](NC(=O)Cc2ccccn2)[C@H](CO)O1)NCCCN1CCOCC1
C[C@H]1CN([C@@H](C)CO)S(=O)(=O)c2ccc(C#CC3(O)CCCC3)cc2O[C@H]1CN(C)C(=O)Cc1ccccc1
Cc1nn(C)cc1NC(=O)C[C@H]1CC[C@@H]2[C@H](COc3ccc(NC(=O)C4CCOCC4)cc3C(=O)N2C)O1
CCCNC(=O)N1C[C@@H](O)COC[C@H]2O[C@@H](CC(=O)N3CCN(C)CC3)CC[C@@H]21
CON=C(C(=O)NC1C(=O)N2C(C(=O)[O-])=C(CSc3nc(=O)c([O-])nn3C)CSC12)c1csc(N)n1.O.O.O.[Na+].[Na+] (stereo not given)
CN1CCC(=C2c3ccccc3Sc3ccccc32)CC1.O=C(O)C=CC(=O)O
O=C(C[C@H]1CC[C@@H]2[C@H](COC[C@H](O)CN2C(=O)Nc2ccc(Cl)c(Cl)c2)O1)NCc1ccncc1
O=C(C[C@H]1CC[C@@H]2[C@H](COC[C@@H](O)CN2C(=O)Nc2ccc(Cl)c(Cl)c2)O1)NCc1ccc(Cl)c(Cl)c1
COCC#Cc1cnc2c(c1)C(=O)N([C@H](C)CO)C[C@H](C)[C@@H](CN(C)C(=O)c1ccc3c(c1)OCO3)O2
CC(=O)OC[C@H]1O[C@H](n2ccc(=O)[nH]c2=O)[C@@H](OC(C)=O)[C@@H]1OC(C)=O
Cc1cccc(N2C[C@@H](CN)OC2=O)c1
C[C@@H]1CN([C@@H](C)CO)C(=O)Cc2cc(NS(=O)(=O)c3cccs3)ccc2O[C@H]1CN(C)S(C)(=O)=O
COCC(=O)N1C[C@H](C)[C@H](OC)CN(C)C(=O)c2ccc(NC(=O)c3cc(C)on3)cc2OC[C@H]1C
C/C=C\C1=C(C(=O)O)N2C(=O)[C@H](NC(=O)[C@@H](N)c3ccc(O)cc3)[C@@H]2SC1
Cc1noc(C)c1S(=O)(=O)Nc1ccc2c(c1)C(=O)N([C@@H](C)CO)C[C@H](C)[C@@H](CN(C)C(=O)Nc1ccc3c(c1)OCO3)O2
O=C1OC2(c3ccc(O)cc3Oc3cc(O)ccc32)c2ccccc21
C[C@@H]1CN([C@@H](C)CO)C(=O)Cc2cc(NS(=O)(=O)c3cn(C)cn3)ccc2O[C@H]1CN(C)Cc1ccc(C(=O)Nc2ccccc2N)cc1
CC(=O)Oc1cc(-c2coc3cc(OC(C)=O)c(OC(C)=O)c(OC(C)=O)c3c2=O)cc(OC(C)=O)c1OC(C)=O
Cc1cccc2c1OCC[C@@H](N)C2=O
COC(=O)c1c(OC)cc2c(c1C)Oc1c(Cl)c(O)c(Cl)c(C)c1C(=O)O2
